# Assay results as given in the supplement of paper PMC8975748.
# Structures can show the parent of a compound that is named as a salt.
# Tested on: Saccharomyces cerevisiae BY4741 SeMeCo community
# Assay: z-score of subpopulation abundance vs DMSO median, subpopulation auxotrophic for HLUM; higher = larger share of this subpopulation than in DMSO controls
# Conditions: 10 µM; 24 h; SM minimal medium; subpopulation (auxotrophy): HLUM
# Method: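 Fluorescent four-plasmid SeMeCo (self-establishing metabolically cooperating S. cerevisiae BY4741 community; plasmids pH-mRuby2, pL-mWasabi, pU-eCFP, pM-TagRFP657) was grown 24 h in minimal SM medium with each Selleck FDA-approved drug at 10 µM in 384-well plates. Cells were fixed and imaged by high-content confocal microscopy. For each auxotrophic subpopulation (and the prototroph), a z-score gives the deviation from the DMSO vehicle-control population median.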
row,Compound,z-score of subpopulation abundance
1,Nc1nc2[nH]cc(CCc3ccc(C(=O)N[C@@H](CCC(=O)O)C(=O)O)cc3)c2c(=O)[nH]1 [Pemetrexed Disodium Hydrate],3.48
2,C/C=C1\[C@H]2C=C(C)C[C@]1(N)c1ccc(=O)[nH]c1C2 [(-)-Huperzine A (HupA)],-0.57
3,CC(=O)N1CCN(c2ccc(OCC3COC(Cn4ccnc4)(c4ccc(Cl)cc4Cl)O3)cc2)CC1 (stereo not given) [Ketoconazole],-0.62
4,CCCCN1CCCCC1C(=O)Nc1c(C)cccc1C (stereo not given) [Bupivacaine HCl],-0.67
5,COc1ccc2cc(CCC(C)=O)ccc2c1 [Nabumetone],-1.51
6,CC1(C)S[C@@H]2[C@H](NC(=O)[C@H](N)c3ccc(O)cc3)C(=O)N2[C@H]1C(=O)O [Amoxicillin trihydrate],-0.21
7,COc1ccc(CC2c3cc(OC)c(OC)cc3CC[N+]2(C)CCC(=O)OCCCCCOC(=O)CC[N+]2(C)CCc3cc(OC)c(OC)cc3C2Cc2ccc(OC)c(OC)c2)cc1OC (stereo not given) [Atracurium Besylate],-0.07
8,CC(=O)OC(C)C[N+](C)(C)C (stereo not given) [Methacholine chloride],0.95
9,Cc1ccc(C(=O)C(C)CN2CCCCC2)cc1 (stereo not given) [Tolperisone HCl],-0.57
10,CCCSc1ccc2[nH]c(NC(=O)OC)nc2c1 [Albendazole],0.29
11,OC(CCN1CCCCC1)(c1ccccc1)C1CCCCC1 (stereo not given) [Trihexyphenidyl hydrochloride],-0.13
12,O=C1[C@H]2CCCC[C@H]2C(=O)N1CCCCN1CCN(c2nsc3ccccc23)CC1 [Perospirone hydrochloride],-0.08
13,O=C(O)c1cc(/N=N/c2ccc(O)c(C(=O)O)c2)ccc1O [Olsalazine Sodium],-0.84
14,CC[C@@H]1/C=C(\C)C[C@H](C)C[C@H](OC)[C@H]2O[C@@](O)(C(=O)C(=O)N3CCCC[C@H]3C(=O)O[C@H](/C(C)=C/[C@@H]3CC[C@@H](O)[C@H](OC)C3)[C@H](C)[C@@H](O)CC1=O)[C@H](C)C[C@@H]2OC [Ascomycin (FK520)],2.95
15,C=C[C@]1(C)C[C@@H](OC(=O)CS[C@@H]2C[C@H]3CC[C@@H](C2)N3C)[C@]2(C)[C@H](C)CC[C@]3(CCC(=O)[C@H]32)[C@@H](C)[C@@H]1O [Retapamulin],0.65
16,CN1C2CCCC1CC(NC(=O)c1nn(C)c3ccccc13)C2 (stereo not given) [Granisetron],-0.81
17,Nc1ccc(S(=O)(=O)NC(=O)c2ccccc2)cc1 [Sulfabenzamide],0.15
18,O=C1OC(CN2CCOCC2)CN1/N=C/c1ccc([N+](=O)[O-])o1 (stereo not given) [Furaltadone HCl],-0.39
19,CCN1CCN(C(=O)N[C@@H](C(=O)N[C@@H]2C(=O)N3C(C(=O)O)=C(CSc4nnnn4C)CS[C@H]23)c2ccc(O)cc2)C(=O)C1=O [Cefoperazone],0.24
20,COC(=O)C1=C(C)NC(C)=C(C(=O)OC(C)C)C1c1cccc2nonc12 (stereo not given) [Isradipine],0.04

row,Compound,z-score of subpopulation abundance
1,CCN(CC)CCOCCOC(=O)C1(c2ccccc2)CCCC1 [Pentoxyverine Citrate],-0.26
2,CC(C)(O/N=C(\C(=O)N[C@@H]1C(=O)N2C(C(=O)[O-])=C(C[n+]3ccccc3)CS[C@H]12)c1csc(N)n1)C(=O)O [Ceftazidime],-0.76
3,CCN(CC)CC#CCOC(=O)C(O)(c1ccccc1)C1CCCCC1 (stereo not given) [Oxybutynin],1
4,CN1CCN(CC(=O)N2c3ccccc3C(=O)Nc3cccnc32)CC1 [Pirenzepine dihydrochloride],-0.89
5,Cc1cc(O)c(C(=O)N[C@@H](C(=O)N[C@@H]2C(=O)N3C(C(=O)O)=C(CSc4nnnn4C)CS[C@H]23)c2ccc(O)cc2)cn1 [Cefpiramide sodium],-0.55
6,C[C@]12CC[C@@H]3c4ccc(O)cc4CC[C@H]3[C@@H]1CC[C@@H]2O [Estradiol],1.17
7,CO[C@H]1C[C@@H]2CC[C@@H](C)[C@@](O)(O2)C(=O)C(=O)N2CCCC[C@H]2C(=O)O[C@H]([C@H](C)C[C@@H]2CC[C@H](n3cnnn3)[C@H](OC)C2)CC(=O)[C@H](C)/C=C(\C)[C@@H](O)[C@@H](OC)C(=O)[C@H](C)C[C@H](C)/C=C/C=C/C=C/1C [Zotarolimus(ABT-578)],31.4
8,CN(CCOc1ccc(NS(C)(=O)=O)cc1)CCc1ccc(NS(C)(=O)=O)cc1 [Dofetilide],-0.1
9,Cc1cc(-c2ccc(/N=N/c3ccc4c(S(=O)(=O)O)cc(S(=O)(=O)O)c(N)c4c3O)c(C)c2)ccc1/N=N/c1ccc2c(S(=O)(=O)O)cc(S(=O)(=O)O)c(N)c2c1O [Evans Blue],-2.52
10,CCN(CC)C(=O)[C@@]1(c2ccccc2)C[C@H]1CN [Levomilnacipran Hydrochloride],-0.66
11,CN1CCc2cc3c(cc2C(=O)Cc2ccc4c(c2C1)OCO4)OCO3 [Protopine],0.9
12,COc1ccnc(C[S+]([O-])c2nc3cc(OC(F)F)ccc3[nH]2)c1OC (stereo not given) [Pantoprazole sodium],-0.49
13,Fc1ccc([C@@H]2CCNC[C@H]2COc2ccc3c(c2)OCO3)cc1 [Paroxetine mesylate],-0.05
14,C[C@]12CC[C@@H]3c4ccc(OS(=O)(=O)O)cc4CC[C@H]3[C@@H]1CCC2=O [Estropipate],-0.39
15,N#C/C(=C1/SC[C@@H](c2ccc(Cl)cc2Cl)S1)n1ccnc1 [Luliconazole],11.1
16,CN1[C@@H](CC(=O)c2ccccc2)CCC[C@H]1C[C@H](O)c1ccccc1 [Lobeline hydrochloride],0.01
17,CCCCCc1ccc(C)cc1O [Amylmetacresol],0.41
18,Cn1nnc(-c2ccc(-c3ccc(N4C[C@H](COP(=O)(O)O)OC4=O)cc3F)cn2)n1 [Tedizolid Phosphate],-0.73
19,COC(=O)C1=C(C)NC(C)=C(C(=O)OC2CCCN(Cc3ccccc3)C2)C1c1cccc([N+](=O)[O-])c1 (stereo not given) [Benidipine HCl],-0.21
20,CC(=O)[C@@]1(O)CC[C@H]2[C@@H]3C[C@H](C)C4=CC(=O)CC[C@]4(C)[C@H]3CC[C@@]21C [Medroxyprogesterone],0.34
